The test system of assay [1] is TRPC4 beta (transient receptor potential cation channel C4), mouse. As to the kind of experiment: TRPC4 cation channel opening, retest – cell-based, Fluo4 calcium, HEK293 TRPC4beta/mu-opioid, duplicates, 10 µM, confirmation (AID 2426;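 active means fluorescence ratio normalized to control raised more than 50% in primary screen plus both repeat runs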). The note with it: Fluo4 calcium fluorescence, at 10 µM; stronger effect = higher value.
Assay [2] concerns transient receptor potential cation channel C4 beta (TRPC4), mouse. As to the kind of experiment: TRPC4 cation channel opening, second retest – cell-based, second round, Fluo4, HEK293 TRPC4beta/mu-opioid, 1 µM, confirmation (AID 2461;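 active means primary screen active and over 50% activation in each of two duplicate runs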). The note with it: Fluo4 calcium fluorescence, at 1 µM; stronger effect = higher value.
In assay [3] the test system is TRPC4 (transient receptor potential cation channel C4 beta), mouse. As to the kind of experiment: potentiation of DAMGO EC20 TRPC4 response – cell-based, second round, Fluo-4, HEK293 TRPC4beta/mu-opioid, 1 µM, confirmation (AID 2554;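 active means primary screen hit whose fluorescence ratio, in both repeats, exceeds the weak agonist control mean by 3 SD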). The note with it: DAMGO EC20, Fluo-4 calcium flux, at 1 µM; stronger effect = higher value.
The test system of assay [4] is TRPC4 beta (transient receptor potential cation channel C4), mouse. As to the kind of experiment: potentiation of DAMGO EC20 TRPC4 response – cell-based, Fluo-4, HEK293 TRPC4beta/mu-opioid, confirmation (AID 2555;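 active means primary screen hit whose calcium fluorescence ratio, in both repeats, exceeds the weak agonist control mean by 3 SD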). The note with it: DAMGO EC20, Fluo-4 calcium flux, at 10 µM; stronger effect = higher value.
Assay [5] deals with Short transient receptor potential channel 4 (Mus musculus) (UniProt Q9QUQ5). Description: blockers of DAMGO-evoked TRPC4 calcium flux – cell-based, Fluo4, HEK293 TRPC4beta/mu-opioid, confirmation (AID 2636;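 active means calcium signal cut by more than 3 SD below the full-agonist control yet still positive, in both repeats and the earlier primary screen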). The conditions noted are these: at 10 µM; stronger effect = higher value.
The target is the same in assay [6]. Description: blockers of DAMGO-evoked TRPC4 calcium flux – cell-based, second round, Fluo4, HEK293 TRPC4beta/mu-opioid, 1 µM, confirmation (AID 2637;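 active means calcium signal ratio cut to more than 3 SD under the fully stimulated control mean yet still positive, in both repeats and the primary screen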;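 on inhibition: percent of integrated ratio relative to wells lacking test compound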). The note with it: at 1 µM; stronger effect = higher value.
Assay [7] has the same target. Description: calcium entry via TRPC4 opening agents – cell-based, HEK293 TRPC4/mu-opioid, Fluo-4 calcium, dose response (AID 434937). The conditions noted are these: HEK293 TRPC4 cells, Fluo-4 calcium fluorescence ratio; series mostly up to 20 µM.
For assay [8] the target is unchanged. Description: potentiation of DAMGO-evoked TRPC4 calcium signal – cell-based, HEK293 TRPC4/mu-opioid, Fluo-4 calcium, EC20 DAMGO, dose response (AID 434941;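 active means earlier screen potentiator hit that boosts the TRPC4 ion channel at some dose, with a dose response; inactive means no potentiation, no dose response, or not a prior hit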;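 further: calcium entry triggered by an EC20 dose of DAMGO at the co-expressed mu-opioid receptor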). The note with it: HEK293 TRPC4/mu-opioid cells, Fluo-4 calcium fluorescence; series mostly up to 20 µM.
Assay [9] addresses Short transient receptor potential channel 6 (Mus musculus) (UniProt Q61143). Description: TRPC6 blockade by TRPC4 inhibitor hits – cell-based, HEK293, membrane potential dye, duplicate, selectivity assay for TRPC4 inhibitor project, confirmation (AID 434948;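 active means active in primary screen and both duplicates, each dropping signal beyond three positive-control SD with fluorescence still positive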). The conditions noted are these: HEK293 TRPC6, membrane potential dye fluorescence, at 10 µM, stimulated with maximal-effect acetylcholine; stronger effect = higher value.

Assay [10] shares this target. Description: TRPC6 opening by TRPC4 activator hits – cell-based, HEK293, membrane potential dye, duplicate, selectivity assay for TRPC4 activator project, confirmation (AID 434950;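 active means membrane potential signal rise above negative control mean plus 3 SD in both duplicates, also active in the earlier TRPC4 screen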). The note with it: HEK293 TRPC6, membrane potential fluorescence, at 10 µM; activation: stronger effect = higher value; outcome: activation.
The target is the same in assay [11]. As to the kind of experiment: positive modulators of mouse TRPC6 channel – HEK293 cells, membrane potential dye, duplicate, selectivity assay for TRPC4 potentiator project, confirmation (AID 434952;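 active means compound raising the membrane signal above positive-control mean plus 3 SD in both repeats, and a primary screen hit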). The note with it: HEK293 TRPC6, membrane potential dye fluorescence, at 10 µM, maximal acetylcholine added after compound; stronger effect = higher value.
For assay [12], the target named is Short transient receptor potential channel 4 (Mus musculus) (UniProt Q9QUQ5). Description: calcium flux activators in TRPC4/5HT1a cells, counter-screen for TRPC4 activator project, cell-based, second counter screen, HEK293 TRPC4/5HT1a, Fluo-4 (AID 434977;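 active means calcium signal rise above buffer-control mean plus 5 SD in both duplicates, and also a hit in the primary screen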). The note with it: Fluo-4 calcium flux, at 10 µM; stronger effect = higher value.
A short description of assay [13]: serotonin-gated TRPC4 signal block – cell-based, second counter screen, HEK293 TRPC4/5HT1a, Fluo-4, counter-screen for TRPC4 inhibitor project, confirmation (AID 434978;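 active means primary screen active whose calcium signal fell more than 3 SD beyond the full-serotonin control mean in both duplicate plates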;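 on outcome: serotonin given first at submaximal then at maximal dose after compound preincubation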). The note with it: Fluo-4 calcium flux, at 10 µM, serotonin added to trigger calcium flux; stronger effect = higher value.
The subject of assay [14] is TRPC4 (mouse), co-expressed with 5HT1a in HEK293. As to the kind of experiment: enhancement of serotonin-evoked TRPC4 response – cell-based, second counter screen, HEK293 TRPC4/5HT1a, Fluo-4, counter-screen for TRPC4 potentiator project, confirmation (AID 434979;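 active means signal rise over 3 SD above mean of control wells given weak agonist, in both repeats and first screen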). The conditions noted are these: Fluo-4 calcium flux, at 10 µM, serotonin added at its EC20 dose; stronger effect = higher value.

The nature of assay [15]: nonspecific calcium rise without TRPC4 – cell-based, HEK293 mu-opioid receptor line, counter-screen for TRPC4 activator project, confirmation (AID 449723;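 active means hit in primary screen, with calcium signal over 5 SD above buffer well mean in both duplicates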;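 further: counter screen cells carry the mu-opioid receptor alone and lack TRPC4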). The conditions noted are these: HEK293 mu-opioid cells, Fluo-4 calcium fluorescence, at 10 µM; stronger effect = higher value.
Assay [16] is described as follows: nonspecific potentiation of DAMGO calcium response – cell-based, HEK293 mu-opioid receptor line, counter-screen for TRPC4 allosteric potentiator project, confirmation (AID 449724;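 active means calcium signal rise more than 3 SD above the low-dose agonist control mean, in both duplicate plates and the primary screen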;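 further: HEK293 cells carrying mu-opioid receptor only with no TRPC4 channel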). The conditions noted are these: HEK293 mu-opioid receptor cells, Fluo-4 calcium flux, at 10 µM, compound added before EC20 DAMGO stimulus; stronger effect = higher value.

SMILES strings stand for the structures. For part of these data: Entries with a potency or affinity are not part of this list. Calls of active or inactive are those of the source.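 How the source made its calls, unless noted: active means primary screen activator hit with a dose response curve and TRPC4 channel activation at any tested dose; inactive means no activation, no dose response, or not a primary hit.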

Sequence of Short transient receptor potential channel 4 (Mus musculus) (Q9QUQ5 whole entry, looked up): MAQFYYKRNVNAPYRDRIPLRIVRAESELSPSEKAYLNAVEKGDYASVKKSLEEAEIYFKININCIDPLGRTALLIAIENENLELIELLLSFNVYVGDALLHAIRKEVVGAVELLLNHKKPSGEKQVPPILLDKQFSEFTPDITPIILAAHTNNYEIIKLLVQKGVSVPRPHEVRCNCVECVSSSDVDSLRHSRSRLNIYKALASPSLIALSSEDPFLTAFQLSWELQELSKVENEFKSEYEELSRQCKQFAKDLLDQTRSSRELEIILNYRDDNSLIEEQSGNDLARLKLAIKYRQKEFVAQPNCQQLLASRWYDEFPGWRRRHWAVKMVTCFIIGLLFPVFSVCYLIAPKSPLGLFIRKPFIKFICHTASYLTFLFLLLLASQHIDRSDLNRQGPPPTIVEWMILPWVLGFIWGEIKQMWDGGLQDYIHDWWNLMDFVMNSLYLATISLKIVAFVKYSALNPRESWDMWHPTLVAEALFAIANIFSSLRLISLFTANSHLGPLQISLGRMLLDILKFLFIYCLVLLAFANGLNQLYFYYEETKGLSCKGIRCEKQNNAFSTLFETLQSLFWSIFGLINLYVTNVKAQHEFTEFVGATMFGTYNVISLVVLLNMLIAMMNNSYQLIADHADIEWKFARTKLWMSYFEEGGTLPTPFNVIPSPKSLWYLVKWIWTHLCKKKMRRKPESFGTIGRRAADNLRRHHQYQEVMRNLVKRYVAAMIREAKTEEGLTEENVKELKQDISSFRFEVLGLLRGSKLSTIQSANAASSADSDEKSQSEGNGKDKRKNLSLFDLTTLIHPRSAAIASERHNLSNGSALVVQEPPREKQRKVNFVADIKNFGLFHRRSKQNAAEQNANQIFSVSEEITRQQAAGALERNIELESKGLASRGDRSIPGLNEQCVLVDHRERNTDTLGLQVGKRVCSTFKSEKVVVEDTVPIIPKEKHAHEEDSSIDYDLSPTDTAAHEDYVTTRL
Sequence of Short transient receptor potential channel 6 (Mus musculus) (Q61143 whole entry, looked up): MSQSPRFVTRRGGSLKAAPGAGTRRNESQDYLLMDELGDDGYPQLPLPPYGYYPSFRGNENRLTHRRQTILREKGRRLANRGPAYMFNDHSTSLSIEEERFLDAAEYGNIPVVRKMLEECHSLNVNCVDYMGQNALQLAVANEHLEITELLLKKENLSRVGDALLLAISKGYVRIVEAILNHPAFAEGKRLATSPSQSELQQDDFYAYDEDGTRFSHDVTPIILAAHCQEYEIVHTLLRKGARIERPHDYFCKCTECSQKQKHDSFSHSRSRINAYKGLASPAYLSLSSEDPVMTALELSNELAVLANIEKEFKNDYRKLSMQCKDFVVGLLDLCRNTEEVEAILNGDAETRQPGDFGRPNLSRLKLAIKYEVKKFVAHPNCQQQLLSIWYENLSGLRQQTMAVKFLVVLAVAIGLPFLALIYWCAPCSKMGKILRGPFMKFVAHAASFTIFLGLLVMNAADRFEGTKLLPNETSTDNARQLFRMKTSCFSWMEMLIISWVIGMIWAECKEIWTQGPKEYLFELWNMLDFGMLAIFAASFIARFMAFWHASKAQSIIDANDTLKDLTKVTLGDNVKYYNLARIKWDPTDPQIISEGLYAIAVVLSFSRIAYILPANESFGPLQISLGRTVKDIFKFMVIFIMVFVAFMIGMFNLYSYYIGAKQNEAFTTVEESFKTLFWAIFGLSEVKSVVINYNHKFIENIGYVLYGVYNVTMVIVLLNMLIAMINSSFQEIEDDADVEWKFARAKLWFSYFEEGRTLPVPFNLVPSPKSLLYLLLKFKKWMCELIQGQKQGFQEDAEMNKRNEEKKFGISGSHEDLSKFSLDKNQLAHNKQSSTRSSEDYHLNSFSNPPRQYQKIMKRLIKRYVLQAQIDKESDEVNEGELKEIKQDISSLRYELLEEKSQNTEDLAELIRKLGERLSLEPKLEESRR

Consider `CCC(C)NC(C(=O)Nc1ccc(Cl)c([N+](=O)[O-])c1)c1ccccc1` (stereo not given), for which the result in [1], in assay [2], in assay [3], in [4], in assay [6] and in [7] was inactive. Moreover, the result in assay [8], in [9], in [10], in [11], in assay [12] and in [13] was inactive. Also, the result in assay [14], in assay [15] and in assay [16] was inactive. The inhibition in assay [5] is 73% (active).

With `CCCn1c(=O)c2ccccc2n2c(SCCOc3ccccc3)nnc12`, the outcome in [1], in [2], in assay [3], in assay [4], in assay [6] and in assay [7] was inactive. For the same molecule, the result in assay [8], in assay [9], in assay [10], in assay [11], in assay [12] and in [14] was inactive. In addition, the outcome in assay [15] and in assay [16] was inactive. Further, the inhibition was 67% (active) in assay [5] and 37.4% (active) in [13].

Regarding `O=C(Nc1ccccc1N1CCN(C(=O)c2ccc(Cl)cc2)CC1)c1cccc([N+](=O)[O-])c1`, the result in assay [1], in assay [2], in [3], in assay [4], in assay [7] and in assay [8] was inactive. Moreover, the result in [9], in assay [10], in assay [11], in assay [12], in assay [14] and in assay [15] was inactive. The outcome in assay [16] was inactive. Further, the results for the inhibition in assay [5], in [6] and in [13] were 81% (active), 52% (active) and 36.6% (active), respectively.

Take `CCOc1c(Cl)cc(CNCC(O)c2ccccc2)cc1OC` (stereo not given): the result in assay [1], in [2], in assay [3], in [4], in assay [6] and in [7] was inactive. Moreover, the outcome in assay [8], in assay [9], in assay [10], in assay [11], in [12] and in assay [13] was inactive. Besides, the result in [14], in assay [15] and in assay [16] was inactive. The inhibition in assay [5] was 86% (active).

For the molecule `CCCc1cc(=O)[nH]c(SCC(=O)Nc2sc3c(c2C#N)CCCC3)n1`, the outcome in [1], in assay [2], in [3], in [4], in [6] and in assay [7] was inactive. Further, the outcome in [8], in assay [9], in [10], in assay [11], in assay [12] and in assay [13] was inactive. The result in assay [14], in assay [15] and in assay [16] was inactive. The inhibition in assay [5] was 85% (active).

On to `CC(C)(C)c1cc2cccnc2n1Cc1ccccc1`, for which the outcome in assay [1], in assay [2], in assay [3], in assay [4], in assay [7] and in assay [8] was inactive. For the same molecule, the result in [9], in assay [10], in assay [11], in assay [12], in assay [14] and in [15] was inactive. Besides, the result in assay [16] was inactive. The inhibition is 95% (active) in assay [5], 70% (active) in assay [6] and 15.4% (active) in [13].

For the molecule `CCn1c(=N)n(CC(=O)c2ccc(Br)s2)c2ccccc21`, the result in assay [1], in [2], in assay [3], in [4], in [5] and in assay [6] was inactive. For the same molecule, the result in [7], in [8], in assay [10], in assay [11], in assay [12] and in [13] was inactive. The outcome in assay [14], in assay [15] and in assay [16] was inactive. Moreover, in [9], the inhibition was 59% (active).

As to `OCCNCc1cc(Br)ccc1OCc1ccc(Cl)cc1Cl`, the result in assay [1], in [2], in [3], in assay [4], in assay [6] and in [7] was inactive. The outcome in assay [8], in assay [9], in [10], in assay [11], in assay [12] and in assay [14] was inactive. The result in assay [15] and in assay [16] was inactive. In addition, the inhibition in assay [5] is 49% (active); in assay [13], 24.9% (active).

Turning to `COCCn1c(SCC(=O)Nc2ccccc2OC)nc2c([nH]c3ccccc32)c1=O`, the outcome in assay [1], in assay [2], in assay [3], in assay [4], in assay [6] and in assay [7] was inactive. Moreover, the outcome in [8], in assay [9], in assay [10], in [11], in [12] and in assay [14] was inactive. The result in [15] and in assay [16] was inactive. The figures for the inhibition in [5] and in assay [13] were 71% (active) and 36.6% (active), respectively.

Consider `C=CCOc1ccc(C2CC(C)=NN2c2ccccc2)cc1` (stereo not given), for which the result in assay [1], in [2], in assay [3], in [4], in [7] and in assay [8] was inactive. Moreover, the result in [9], in assay [10], in [11], in [12], in assay [14] and in assay [15] was inactive. Besides, in [16], the result was inactive. Besides, the figures for the inhibition in [5], in assay [6] and in assay [13] were 84% (active), 44% (active) and 32% (active), respectively.

For the molecule `CCCCn1c(NCc2ccc(N(C)C)cc2)nc2ccccc21`, the result in assay [1], in assay [2], in assay [3], in [4], in assay [7] and in assay [8] was inactive. Besides, the result in [10], in assay [11], in assay [12], in assay [14], in [15] and in assay [16] was inactive. Moreover, the inhibition in [5] is 93% (active); in assay [6], 50% (active); in assay [9], 51.5% (active); in assay [13], 24.4% (active).

Consider `Cc1ccc(C)c2[nH]c(=O)c(CN(Cc3nnnn3C3CCCCC3)CC3CCCO3)cc12` (stereo not given), for which the outcome in assay [1], in assay [2], in assay [3], in assay [4], in assay [6] and in assay [7] was inactive. Besides, the outcome in [8], in [9], in assay [10], in assay [11], in assay [12] and in [14] was inactive. Also, the result in [15] and in [16] was inactive. Moreover, the inhibition in assay [5] was 78% (active); in [13], 33% (active).

As for `Oc1ccc(-c2csc(-c3ccccc3)n2)cc1O`, the outcome in [1], in assay [2], in [3], in [4], in [6] and in assay [7] was inactive. For the same molecule, the outcome in assay [8], in [9], in assay [10], in assay [11], in assay [12] and in assay [13] was inactive. Moreover, the outcome in assay [14], in assay [15] and in assay [16] was inactive. Further, in assay [5], the inhibition is 80% (active).

Take `O=C(c1cccc(C(F)(F)F)c1)C1CCCN(Cc2cccn2-c2ccccn2)C1` (stereo not given): the outcome in [1], in [2], in assay [3], in assay [4], in [6] and in assay [7] was inactive. Further, the outcome in [8], in [10], in [11], in assay [12], in assay [14] and in assay [15] was inactive. The result in [16] was inactive. In addition, the inhibition in assay [5] was 72% (active); in assay [9], 43% (active); in assay [13], 29.2% (active).

As to `O=S(=O)(c1ccccc1)N1CCN(C/C=C/c2ccccc2)CC1`, the result in assay [1], in assay [2], in assay [3], in assay [4], in assay [6] and in [7] was inactive. Moreover, the result in assay [8], in [9], in [10], in assay [11], in assay [12] and in [13] was inactive. Also, the result in assay [14], in [15] and in assay [16] was inactive. Besides, the inhibition in assay [5] was 93% (active).
